From PubChem BioAssay AID1117319 (Southern Research Institute, 2015)
The campaign covered roughly 260,000 compounds. About 1,500 (0.58%) were called active. Inconclusive results (about 5%) are left out.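 Rule for the calls: active = inhibition above a set limit at one or more doses, reproduced on every date tested; inconclusive = results disagree between test dates, or hit never tested in dose response; inactive = the rest.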 Only a sample is shown. Results with a measured potency or affinity are listed apart.

These molecules were tested against Virion infectivity factor (Human immunodeficiency virus type 1 group M subtype B (isolate BH10)) + Virion infectivity factor (Human immunodeficiency virus type 1 group M subtype B (isolate BRU/LAI)) + Virion infectivity factor (Human immunodeficiency virus type 1 group M subtype B (isolate PCV12)) + Virion infectivity factor (Human immunodeficiency virus type 1 group M subtype B (isolate HXB2)) + DNA dC->dU-editing enzyme APOBEC-3G (Homo sapiens) (UniProt P69720+P69721+P69722+P69723+Q9HC16) (assay: HIV-1 Vif–A3G interaction blockers – biochemical, TR-FRET, GST-Vif 1-94, biotin-A3G peptide, dose response retest, primary screen (AID 1117319;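 note: Vif residues 1-94 fused to GST binding biotinylated APOBEC3G peptide 110-148; 0% = full assay without inhibitor and 100% = GST in place of GST-Vif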)). Details: TR-FRET GST-Vif / biotin-A3G peptide binding; hits give high values.

inhibition, inactive:
Cc1c(CNCCc2ccccc2Cl)c(C(=O)O)c(C)n1-c1ccccc1 -7.23%
Cc1ccc(C(=O)NC(=S)Nc2cccc(-c3nc4ccccc4s3)c2)cc1 9.8%
CSCCC(NS(=O)(=O)c1ccccc1F)C(=O)NCC(C)(C)N1CCOCC1 (stereo not given) 1.29%
O=C(OCc1nc2ccsc2c(=O)[nH]1)c1ccc(Cl)s1 11.9%
CCCCN(C(=O)C(C)(C)Oc1ccc(Cl)cc1)c1c(N)n(CCC)c(=O)[nH]c1=O -3.39%
CC(C)CN(CC(C)C)C(=O)Nc1cccc([N+](=O)[O-])c1 0.14%
CCC(C)NC(=O)CSc1nnc(-c2cc(OC)c(OC)c(OC)c2)c(-c2cc(OC)c(OC)c(OC)c2)n1 (stereo not given) 2.7%
NC(=O)NC(=O)CN1C(=O)NC2(CCOc3ccccc32)C1=O (stereo not given) 5.28%
N=C1C(c2ccccc2)=C(O)CN1c1cccc(O)c1 10.9%
Cc1ccc2c(c1)[C@H]1OCC[C@H]1[C@@H](c1ccncc1)N2 27.8%
O=C1CSc2ccc(C(=O)O)cc2N1 10.3%
COC(=O)c1ccc(C2Nc3ccc(/C(C)=N/NC(=O)C(OC)c4ccccc4)cc3C3C=CCC32)cc1 (stereo not given) 11.3%
CC1Cc2cc(C(=O)O)ccc2O1 (stereo not given) -3.49%
CCc1ccc2oc(=O)cc(CN3CCN(CCO)CC3)c2c1 4.78%
CC/C(=N\Nc1ccc([N+](=O)[O-])cc1[N+](=O)[O-])c1ccc(O)cc1 -6.92%
COc1cccc(-c2nnc3sc(-c4ccccn4)nn23)c1 -11.4%
COc1ccc(-c2nn3c(-c4ccccn4)nnc3s2)cc1OC 12.7%
COC(=O)c1cc(C)ccc1/C=C1/Cc2c(C)cc(C)cc2C1=O -4.06%
CC1CC1C(=O)OCC(=O)Nc1ncc(Cl)cc1Cl (stereo not given) 6.04%
CCc1cc(=O)n2[nH]c(C)c(-c3ccc(OC)cc3)c2n1 -3.08%
CCCc1cc(=O)n2[nH]c(C)c(-c3ccccc3OC)c2n1 -0.45%
COc1ccc(S(=O)(=O)N2CCC(C(=O)NCCC(=O)NCc3cccnc3)CC2)cc1 -0.14%
Cc1noc(C)c1CCC(=O)Nc1cc(C(=O)O)ccc1Cl 4.29%
Cc1ccc(NC(=O)CN2C(=O)N/C(=C/c3ccc4c(c3)OCCO4)C2=O)cc1 -0.54%
Cc1ccc(NC(=O)CN2C(=O)N/C(=C/c3ccc(C)o3)C2=O)cc1 30.9%
CCC1=NN2C(=N)/C(=C\c3cccn3-c3ccc(Cl)cc3)C(=O)N=C2S1 0.75%
CCC1=NN2C(=N)/C(=C/c3c(C)nn(-c4ccccc4)c3Cl)C(=O)N=C2S1 6.74%
N=C1/C(=C\c2ccc(SCc3ccccc3)o2)C(=O)N=C2SC=NN12 1.67%
N=C1/C(=C\c2ccc(OC(=O)c3ccco3)cc2)C(=O)N=C2SC=NN12 2.2%
CCCC1=NN2C(=N)/C(=C\c3cc(C)n(-c4cccc(C)c4)c3C)C(=O)N=C2S1 -10.2%
CCC1=NN2C(=N)/C(=C\c3cccn3-c3ccc(C)c(C)c3)C(=O)N=C2S1 2.9%
N=C1/C(=C\c2ccc(SCc3ccccc3)o2)C(=O)N=C2SC(CC(=O)N3CCOCC3)=NN12 18.9%
CC1=NN2C(=N)/C(=C\c3ccc(SCc4ccccc4)o3)C(=O)N=C2S1 26.3%
CCn1c(C(=O)O)c(S(=O)(=O)c2ccc(Cl)cc2)c2ccccc21 -1.5%
Nc1nnc(SCC(=O)OCc2ccccc2)s1 11.6%
COc1ccc(CCNC(=O)CN2C(=O)NC(c3ccccc3)(c3ccccc3)C2=O)cc1 2.71%
COc1ccc(-c2csc(N(CCc3ccccc3)C(=O)COc3ccccc3)n2)cc1 -2.24%
O=C1CC(c2ccccc2)NC(=S)N1 (stereo not given) 0.02%
Cc1ccc(/C=c2\sc3n(c2=O)CN(c2cccc(Br)c2)CN=3)o1 27.7%
Cc1onc(-c2ccccc2)c1C(=O)N1CCN(c2ccc([N+](=O)[O-])cc2)CC1 -0.35%
O=C1N(Cc2cccc(Cl)c2)C[C@@H]2C[C@@H](c3c[nH]c4ccccc34)N3CCC[C@@]123 0.3%
Cc1ccc(C(=O)OCC(=O)NCc2ccccc2)cc1S(=O)(=O)N1CCCCC1 -8.21%
Cn1c(N2C(=O)CC(Cc3ccccc3)C2=O)nc2ccccc21 (stereo not given) -1.11%
O=C1NC(=S)SC1=Cc1ccccc1Cl 1.68%
O=C1NC(=O)C(=Cc2ccco2)S1 -2.41%
Cc1sc2ncn(-n3c(C)ccc3C)c(=O)c2c1C 5.69%
COc1ccccc1-n1c(CNC(=O)c2ccco2)nnc1SCC(=O)Nc1ccc(F)cc1 -4.03%
O=c1[nH]c(=S)[nH]c2nccnc12 -0.53%
Cc1nc2[nH]c(=S)[nH]c(=O)c2nc1C 17.2%
COc1cc(C(=O)Nc2c(C)cc(C)cc2C)c([N+](=O)[O-])cc1OC -0.83%
O=C(CCc1nnc(CCCCc2ccccc2)o1)N1CCCC(O)C1 (stereo not given) 20%
COc1cc(/C=N/NC(=O)CNc2n[nH]c(=O)[nH]c2=O)ccc1OCc1ccccc1 2.21%
O=C(CNc1n[nH]c(=O)[nH]c1=O)N/N=C/c1ccccc1 -4.54%
COc1ccc(C(CNC(=O)c2ccc(OCC3CCCO3)cc2)N2CCOCC2)cc1 (stereo not given) -4.51%
CCCn1c(NC(=O)CSCC(=O)Nc2cc(C)on2)nc2ccccc21 -0.74%
COc1ccc2nc3c(nc2c1)CCCC3 -1.28%
c1coc(-c2cnc3ccccc3n2)c1 -5.45%
S=c1nc(-c2ccco2)[nH][nH]1 6.53%
CCn1c(-c2ccco2)nc2ccccc21 0.82%
c1coc(Cn2c(-c3ccco3)nc3ccccc32)c1 6.18%
c1coc(-c2ncc[nH]2)c1 0.85%
COc1ccc2nc3ccccc3nc2c1 0.36%
c1coc(-c2nc3ccccc3s2)c1 1.82%
COc1ccc(N(C(=O)c2ccco2)C(C(=O)NC2CCCC2)c2ccco2)cc1OC (stereo not given) 0.94%
COc1ccccc1/C=C/C(=O)OCC(=O)NC(=O)NC1CCCC1 -1.97%
CCn1cc(Cl)c(C(=O)Nc2cccc(C(F)(F)F)c2)n1 -0.07%
CC1(C)CC(NC(=O)COc2ccc([N+](=O)[O-])cc2)CC(C)(C)N1 -0.99%
CC(C(=O)O/N=C(\N)c1cccnc1)c1ccc([N+](=O)[O-])cc1 (stereo not given) -1.85%
COc1cc(/C=C/C(=O)OCC(=O)c2ccc(S(=O)(=O)N3CCCCC3)cc2)cc(OC)c1OC -29.8%
Cc1ccc(OCCSc2nc(NC(C)C)nc(NC(C)C)n2)cc1 -8.83%
CC(C)(C)NC(=O)CN1CCN(C(=O)CCl)CC1 -2.69%
Cc1oc2ccc(O)c(CN3CCOCC3)c2c1C(C)O (stereo not given) -6.07%
COCCN1C(=O)CC(NNC(=O)c2ccc(S(=O)(=O)N3CCCC3)cc2)C1=O (stereo not given) 8%
CCCC(C)NC(=O)c1ccc(-c2ccccc2)cc1 (stereo not given) -5.95%
Nc1nc(-c2ccco2)cs1 -0.78%
Nc1nnc(-c2ccco2)s1 15.6%
CCOC(=O)c1cnc(-n2nc(C)cc2C)[nH]c1=O -8.45%
Cc1sc(-c2ccccn2)nc1OC(=O)c1ccc(Cl)c(Cl)c1 -6.3%
CC1CCCCC1NC(=O)COC(=O)c1ccc2ccccc2n1 (stereo not given) -3.73%
O=C(COC(=O)c1c2c(nc3ccccc13)/C(=C/c1cccc([N+](=O)[O-])c1)CCC2)NC1CCS(=O)(=O)C1 (stereo not given) 29.1%
CN1CCc2nc3ccccc3c(C(=O)OCC(=O)N(CCC#N)c3ccccc3)c2C1 -5.14%
CC1CCCCC1NC(=O)COC(=O)c1c2c(nc3ccccc13)/C(=C\c1ccco1)CC2 (stereo not given) 4.28%
CN(CCC#N)C(=O)COC(=O)c1nn(-c2ccccc2)c(=O)c2ccccc12 -3.88%
CCc1nc2ccccc2c(C(=O)OCC(=O)NC2CCCC2)c1C 4.22%
Cc1ccc(N(Cc2ccccc2)C(=O)c2cccc(S(=O)(=O)N3CC(C)OC(C)C3)c2)cc1 (stereo not given) 5.98%
CCCCc1nnc(NC(=O)Cc2ccc(S(=O)(=O)N3CCOCC3)s2)s1 -4.48%
CCc1ccc(CN(C)C(C)C(=O)NCc2ccccc2)cc1 (stereo not given) -5.54%
CCOC(=O)c1oc2cc(C)cc(C)c2c1C 12.6%
C[C@]1(C(=O)NCCN2CCOCC2)C=C[C@@H](Cc2ccccc2)N1C(=O)c1ccccc1 -2.79%
N#Cc1cnc(N)c(Br)c1 -0.24%
COc1ccc(-n2c(=S)[nH]c3cc(C(=O)NCc4cccnc4)ccc3c2=O)cc1 -1.63%
Fc1cccc(F)c1-n1c(CN2CCOCC2)csc1=S -4.65%
C/C(N)=C(/C#N)C(=O)CSc1nnc(Nc2ccccc2C)s1 5.27%
C/C(N)=C(/C#N)C(=O)CSc1nnc(Nc2cccc(C)c2)s1 29.1%
Cn1c(SCC(=O)NCc2ccc3c(c2)OCO3)nnc1-c1cc2ccccc2cc1O 5.67%
